Lamin A splicing = LMNA splicing modulation; HeLa LMNA splicing GFP/RFP minigene ratio, 48 h; Potency, µM (titrated, usually from 46.1 µM), hits mostly inhibitors; 200,000 compounds, 0.01% hits; AID 1487; active means well fitted inhibition curve with a large enough effect in the signal ratio, with a control signal flat, not every such curve was filed as active; inconclusive means small, poorly fitted or top-dose-only effect, or effect the other way, or a change in a side signal; the % refers to the signal ratio
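Read-out is the ratio of GFP to DsRed2 object intensity, acquired by 488 nm laser-scanning cytometry on HeLa lamin A-EGFP minigene reporter cells. Compound incubation 48 hrs at 37 °C in Opti-MEM with 2% FBS; DMSO 0.5% final.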
HTT aggregate = mutant huntingtin aggregation inhibition | PC12 HttQ103-GFP aggregates, Acumen cytometry, 40 h | Potency, µM (series often up to 46.1 µM), most hits filed as inhibitors | 220,000 compounds, 1.1% hits | AID 1688; further: nearly all actives have a fitted effect of over 60% in size
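PC12/HTTQ103-GFP, ecdysone-inducible; teb 100 nM; cpd qHTS titration; GFP aggregates read on laser cytometer, Ex 488/Em 500-530 nm.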
HTT cytoprotect = Huntington cell model cytoprotection by ATP luminescence; PC12 HTT-Q103 induced, cytoprotection, ATP luminescence, 40 h; Potency, µM (highest dose often 56.4 µM), usual class: activators; 230,000 compounds, 0.14% hits; AID 1471; further: nearly all actives have a fitted effect of over 45% in size
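Compounds added alongside 100 nM tebufenozide, which induces toxic Q103 huntingtin exon 1-GFP in stable PC12 cells; surviving cells quantified by luminescent ATP measurement. Medium: phenol red-free DMEM, 5% equine and 5% calf serum.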
Epigenetic reg = regulators of epigenetic silencing causing reporter derepression in mouse cells. AID 1865. 280,000 compounds, 0.2% hits. Potency, µM (doses to about 53.9 µM), hits mostly activators. murine LDR cells, GFP reporter derepression, 30 h; further: nearly all actives have a fitted effect of over 60% in size
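Reporter derepression read as number of fluorescent GFP-positive objects, 20-120 um in size, counted by laser-scanning cytometer. Mouse LDR line with an epigenetically silenced CMV-GFP locus; compound incubation 30 h, 37 C.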
NPSR antagonist = antagonists of human neuropeptide S receptor cAMP signaling. Q6W5P4. CHO-NPSR cells, cAMP TR-FRET, antagonist mode. Potency, µM (top dose mostly 38.3 µM), most hits filed as inhibitors. 220,000 compounds, 1% hits. AID 1461; further: nearly all actives have a fitted effect of over 50% in size
Target sequence (Q6W5P4 whole entry, looked up): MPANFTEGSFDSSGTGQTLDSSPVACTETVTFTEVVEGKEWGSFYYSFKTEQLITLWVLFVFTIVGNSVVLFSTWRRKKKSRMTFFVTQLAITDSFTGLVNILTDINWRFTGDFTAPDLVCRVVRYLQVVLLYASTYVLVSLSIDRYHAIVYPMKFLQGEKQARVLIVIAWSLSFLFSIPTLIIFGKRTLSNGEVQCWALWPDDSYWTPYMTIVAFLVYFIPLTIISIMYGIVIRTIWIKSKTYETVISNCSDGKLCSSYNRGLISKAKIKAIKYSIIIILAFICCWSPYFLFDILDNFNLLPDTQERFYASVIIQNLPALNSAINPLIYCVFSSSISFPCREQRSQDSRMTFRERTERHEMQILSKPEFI
A number is an active result; i = inactive; ? = inconclusive; nt = not tested or not shown; ! = not confirmed by another sample; [ ] = another dose, or the depositor's remark. A selection: hits, their analogues and other compounds. The true share with any hit is near 1.5%. Unless noted, the call rests on the fitted dose curve; in most records, active means well fitted curve in the direction sought with a large enough effect; inconclusive means small, poorly fitted or top-dose-only effect, or another doubt; inactive means no such curve, though single readings can be large; an effect the other way counts as inactive or inconclusive.

SMILES	Lamin A splicing	HTT aggregate	HTT cytoprotect	Epigenetic reg	NPSR antagonist
CCNc1ncc2nc(-c3cn(C)c4ccccc34)c(=O)n(Cc3ccc(F)cc3)c2n1	?	nt	25.1µM	nt	nt
CCCC(=O)OCCNc1cc(Sc2nccn2C)c2nonc2c1[N+](=O)[O-]	i	11.2µM	i[10 µM]	i	10µM
COC(=O)c1c(C)n(-c2ccccc2)c2ccc(O)cc12	i	i	i	i	i
COc1cc2c(cc1OC)C1(Nc3c-2c(C)nn3-c2ccccc2)C(=O)Nc2ccccc21 (configuration not stated)	i	i	3.5µM	?	i
NS(=O)(=O)c1ccc(CCNC(=O)c2cc(-c3ccc(Br)cc3)nc3ccccc23)cc1	i	i	i[10 µM]	i	i
Cc1ccccc1N1C(=O)c2sc3nc4c(c(=O)n3c2C1=O)CCC4	i	i	i	i	?
Cc1ccc2oc3c(c(=O)c2c1)C(c1cccc(O)c1)N(c1ccccn1)C3=O (configuration not stated)	?	i	i	i	10µM
Cc1cc(C)cc(NC(=O)c2ccc(CNc3c(N4CCOCC4)c(=O)c3=O)cc2)c1	i	i	i	i	i
CC(=O)Nc1ccc(Oc2cnc3ccccc3n2)cc1	i	11µM	i	i	i
O=C(Oc1cc2oc(=O)cc(-c3ccccc3)c2cc1Cl)C1CCCCC1	?	7.1µM	i	i	i
Cc1ccc2ncc(C(=O)Nc3cccc(C(F)(F)F)c3)c(=O)n2c1	nt	nt	nt	i	nt
CCN=c1scc(-c2ccc3c(c2)NC(=O)CO3)n1N=C1CCCC1	?	11.2µM	i	i	i
CCOc1nc(SCCOc2ccccc2)nc(N(C)C)n1	i	0.45µM	?	i	i
COc1ccc(C2CC(C(F)(F)F)n3nc(C(=O)NCc4c(C)nn(C)c4C)c(Cl)c3N2)cc1 (configuration not stated)	?	8.91µM	i	i	i
COc1ccc(OC)c(Nc2cc(-c3ccccc3)nc(N)n2)c1	?	1.26µM	i[10 µM]	i	?
Cc1c(C)c2c(c(C)c1OC(=O)c1cccnc1)CC[C@@](C)(CCC[C@H](C)CCC[C@H](C)CCCC(C)C)O2	i	i	i	nt	nt
CC1CCc2nc(N)c(C#N)c(-c3ccncc3)c2C1 (configuration not stated)	i	i	i	i	i
COCCn1c(C)cc(C2=NNC(=Nc3ccccc3)SC2)c1C	i	i	i	i	i
CCOC(=O)CCCSc1nnc(CCCCCN2C(=O)c3cccc4cccc(c34)C2=O)o1	i	?	2.51µM	i	i
CC(SCc1ccccc1)C(=O)Nc1ccc(F)cc1 (configuration not stated)	i	i	nt	i	i
COc1ccc(NS(=O)(=O)c2ccc(NC(=S)NC(=O)/C=C/c3ccccc3)cc2)nn1	?	i	i[10 µM]	i	7.94µM
N#Cc1cc(Cl)c(N2CCOCC2)cc1C#N	i	i	i	i	i
COc1cccc2c1C(=O)c1c(O)c3c(c(O)c1C2=O)C[C@@](O)(C(C)=O)C[C@@H]3O[C@H]1C[C@H](N)[C@H](O)[C@H](C)O1	?	2.2µM!	i	i	?
CCOC(=O)C1=C(CN(CC)Cc2ccccc2)NC(=O)NC1c1ccc(OC(C)C)cc1 (configuration not stated)	nt	nt	nt	i	nt
Cc1ccc2nc(-c3ccc(NS(=O)(=O)c4ccc(F)c(F)c4)cc3)sc2c1	?	2.8µM	i[10 µM]	?	i
SMILES	Lamin A splicing	HTT aggregate	HTT cytoprotect	Epigenetic reg	NPSR antagonist
O=C(Nc1nccs1)c1cccc(N2C(=O)c3cccc4c([N+](=O)[O-])ccc(c34)C2=O)c1	i	?	i[10 µM]	12.6µM	?
CCCCN(CC)CCCNC(=S)Nc1ccc2nc(N3CCN(CC)CC3)cc(C)c2c1	nt	?	i	i	i
CCOC(=O)c1c(/N=C/N(C)C)sc(/C=N/Nc2ccccc2)c1-c1ccccc1	?	i	nt	10µM	i
Cn1cccc1C(=O)Nc1nc(-c2ccccn2)cs1	?	12.6µM	i	?	?
OCc1nc2ccccc2n1Cc1c(F)cccc1Cl	nt	i[9.22 µM]	i[10 µM]	i	i
CCC1=Nc2cc(C(=O)NC3CCCC3)ccc2Sc2ccc(Br)cc21	nt	nt	nt	i	nt
Cc1[nH]c2ccccc2c1/C=N/Nc1ccccc1[N+](=O)[O-]	nt	i	i[10 µM]	i	10µM
CC[C@H](C)C(=O)O[C@@H]1CCC=C2C=C[C@H](C)[C@@H](CC[C@H]3C[C@@H](O)CC(=O)O3)[C@H]21	nt	nt	i[1.9 µM]	nt	nt
Cc1ccc(-c2nc(NC(=O)c3nn(C)cc3[N+](=O)[O-])sc2C)cc1	?	i[9.22 µM]	i	i	i
